Experimental data: PubChem BioAssay AID1984 (Sanford-Burnham Center for Chemical Genomics, 2009)
The whole screen tested about 290,000 compounds, of which about 35 (0.01%) were called active.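 Rule for the calls: active = EGFP signal decrease of at least 30% at 10 µM or well 3 SD below plate mean, unless failing retest; inactive = the rest, including hits failing retest or dose response.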 The entries come from a sample that favours actives as a whole.

Molecular target: p/CIP-EGFP fusion (nuclear receptor coactivator 3, mouse) (UniProt Q05BA5)
Sequence (Q05BA5 1-1403): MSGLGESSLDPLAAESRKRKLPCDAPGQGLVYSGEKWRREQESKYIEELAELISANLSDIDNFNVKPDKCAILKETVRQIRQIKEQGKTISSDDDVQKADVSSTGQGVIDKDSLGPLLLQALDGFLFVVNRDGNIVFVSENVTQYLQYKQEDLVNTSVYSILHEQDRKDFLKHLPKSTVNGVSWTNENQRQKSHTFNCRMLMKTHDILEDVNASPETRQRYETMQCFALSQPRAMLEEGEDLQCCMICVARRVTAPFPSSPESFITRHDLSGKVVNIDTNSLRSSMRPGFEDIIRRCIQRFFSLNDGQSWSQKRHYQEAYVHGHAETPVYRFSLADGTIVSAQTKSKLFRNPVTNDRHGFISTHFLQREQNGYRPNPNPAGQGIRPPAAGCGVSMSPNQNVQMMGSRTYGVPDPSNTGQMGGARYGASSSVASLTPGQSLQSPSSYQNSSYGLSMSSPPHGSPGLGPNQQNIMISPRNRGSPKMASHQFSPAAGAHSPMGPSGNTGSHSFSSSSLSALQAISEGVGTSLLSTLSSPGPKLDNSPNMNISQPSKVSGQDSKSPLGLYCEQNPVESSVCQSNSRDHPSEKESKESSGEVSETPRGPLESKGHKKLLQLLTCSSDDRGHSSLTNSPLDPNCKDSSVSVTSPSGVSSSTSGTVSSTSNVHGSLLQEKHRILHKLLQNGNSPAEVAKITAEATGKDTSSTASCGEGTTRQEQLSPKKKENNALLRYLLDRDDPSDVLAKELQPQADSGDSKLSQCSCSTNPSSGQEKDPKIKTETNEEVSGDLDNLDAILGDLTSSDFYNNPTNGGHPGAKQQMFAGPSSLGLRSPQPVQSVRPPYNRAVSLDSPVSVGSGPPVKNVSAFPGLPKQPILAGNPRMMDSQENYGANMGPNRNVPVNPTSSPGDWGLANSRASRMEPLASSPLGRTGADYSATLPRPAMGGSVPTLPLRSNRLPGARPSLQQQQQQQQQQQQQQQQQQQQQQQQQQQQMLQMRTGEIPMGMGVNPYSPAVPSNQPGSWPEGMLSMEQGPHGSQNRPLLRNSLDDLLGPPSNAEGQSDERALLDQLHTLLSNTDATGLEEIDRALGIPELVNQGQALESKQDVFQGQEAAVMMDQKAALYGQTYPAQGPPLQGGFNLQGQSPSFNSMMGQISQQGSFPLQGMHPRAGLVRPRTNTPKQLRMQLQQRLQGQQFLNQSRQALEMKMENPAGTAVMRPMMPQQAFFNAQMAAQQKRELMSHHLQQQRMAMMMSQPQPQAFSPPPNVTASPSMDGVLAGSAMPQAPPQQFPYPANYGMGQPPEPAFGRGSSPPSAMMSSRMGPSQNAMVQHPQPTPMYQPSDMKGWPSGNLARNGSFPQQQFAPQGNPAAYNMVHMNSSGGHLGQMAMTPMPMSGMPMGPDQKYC
Test: p/CIP-EGFP fusion destabilizers, primary screen, fluorescence, F442A cells (AID 1984)
Conditions: 16 h, at 10 µM, active compounds read high

Decrease of EGFP signal, inactive:
CC(NCCc1ccc(S(N)(=O)=O)cc1)C(=O)NCc1ccccc1 (stereo unspecified) -40%, O=S(=O)(NC1CC2CCC1C2)c1ccc(Cl)cc1 (stereo unspecified) -15.4%, COc1ccccc1NC(=S)N1CCN(c2ccc(F)cc2)CC1 -2%, CCCOc1ccc(Cc2c(O)nc(N)[nH]c2=O)cc1C -10.4%, CC1(C)CCSC(/C=C/c2ccccc2)=N1 -5.5%, CSc1ccc(/C=C/C(=O)NC23CC4CC(CC(C4)C2)C3)cc1 0.4%, COCc1c(C(=O)N/N=C(\C)c2ccncc2)nnn1-c1nonc1N 1.8%, O=S(=O)([N-]c1nc2ccccc2nc1-[n+]1ccc(Cc2ccccc2)cc1)c1ccc(Br)s1 -27.8%, CCCc1cc(C(=O)N2CCCC(CO)(CCCc3ccccc3)C2)n(C)n1 (stereo unspecified) -7.2%, COc1ccc2[nH]c(C(=O)N/N=C/c3cc(OC)c(OC)c(OC)c3)cc2c1 -8.7%, Cc1ccc(NS(=O)(=O)c2cc3c(cc2C)NC(=O)CO3)cc1 -4.5%, CCOCCc1nn2c(=O)cc(CSCC(=O)Nc3cccc(C)c3C)nc2s1 4.4%, COc1ccc(N2CCC(N3CCN(C)C(CCO)C3)CC2)cc1 (stereo unspecified) 13.5%, O=C(NCc1ccccc1)C(c1cccnc1)N(C(=O)c1csnn1)c1ccc(F)cc1 (stereo unspecified) -5.9%, Cc1cc2c(=O)n(CC(=O)NCC(=O)Nc3ccc(C(C)C)cc3)cnc2s1 3.7%, COC(=O)c1sc(-c2ccc(C(C)(C)C)cc2)cc1NC(=O)/C=C/C(=O)O -12.7%, O=C(O)/C=C/C(=O)NNc1ccc([N+](=O)[O-])cc1 -13%, Nc1nc(Nc2ccccc2F)nc(NC2CCCCC2)c1[N+](=O)[O-] -4.1%, COc1ccc(CN2CCN(Cc3ccc(OC)c(OC)c3OC)CC2)cc1 -4.7%, C=CCSc1nnc(N2C(=O)C(O)=C(C(=O)c3ccco3)C2c2ccc(F)cc2)s1 (stereo unspecified) -15.4%, Cc1ccc(CNC(=O)CCC(=O)N2CC(C)Sc3ccccc32)cc1 (stereo unspecified) -1.6%, CC(C)CC(O)C1CCN(C(=O)CCc2nnc(-c3ccc4c(c3)OCO4)o2)CC1 (stereo unspecified) -14.9%, O=C(c1ccc2nc(N3CCOCC3)sc2c1)N1CCN(c2ccc(Cl)cc2)CC1 -11.7%, COc1ccc(C(C(=O)NCC2CCCO2)N(C(=O)Cn2nnc3ccccc32)c2ccc(NC(C)=O)cc2)cc1OC (stereo unspecified) -4.9%, O=C(c1cc(COc2ccc(F)cc2F)on1)N1CCOCC1 -0.2%, O=C(NCc1ccco1)/C(=C/c1cccc([N+](=O)[O-])c1)NC(=O)c1ccco1 1%, Cc1ccccc1N1CCN(C2CCCN(C(=O)c3ocnc3C)C2)CC1 (stereo unspecified) -18.6%, COc1cc(/C=N/NC(=O)c2cccnc2)ccc1OC(=O)c1cccc(Br)c1 -4.4%, CS(=O)(=O)N(CC(=O)Nc1ccc(F)cc1)C1CCCCC1 -0.5%, CC(C)CNC(=O)COC(=O)c1ccccc1OCC(=O)Nc1ccc(Br)cc1 -13.9%, Cc1c(C(=O)NCCN(C)C)oc2ccc(S(=O)(=O)N3CCCC3)cc12 -12.5%, O=C(Nc1ccc(C(=O)O)cc1)/C(=C\c1ccccc1)NC(=O)c1ccc(Br)cc1 -17.7%, Cc1c(Cl)c([N+](=O)[O-])nn1CC(=O)NCCCN1CCOCC1 5.3%, COc1cc(/C=C2\C(=N)N3N=C(CC(=O)N4CCOCC4)SC3=NC2=O)cc(OC)c1OC -17%, O=C(NC(=S)Nc1ccc2oc(=O)ccc2c1)c1ccc(-c2cccc(Cl)c2Cl)o1 -4.3%, CN(C)CCN(Cc1ccccc1)S(=O)(=O)c1csc(C(N)=O)c1 15.1%, COC(=O)C1CCCCN1C(=O)c1ccc(OC2CCN(C(C)=O)CC2)c(OC)c1 (stereo unspecified) 0.9%, O=C(Cc1ccccc1Cl)N1CCOCC1 -2.9%, Cc1c2cnn(CC(=O)NCCCN3CC(C)CC(C)C3)c(=O)c2c(C)n1Cc1ccc(Cl)cc1 (stereo unspecified) 0.5%, CCCC[C@H]1COCCS(=O)(=O)N1Cc1cccc(Cl)c1 -5.5%, O=C1COc2ccc(S(=O)(=O)NCCc3ccc(Cl)cc3)cc2N1 8.8%, Cc1cc(NC(=O)c2ccco2)c(=O)n(Cc2c(F)cccc2Cl)c1 -5.8%, Cc1cc(S(=O)(=O)Nc2ccc(C(=O)NCC(c3ccco3)N3CCCC3)cc2)ccc1F (stereo unspecified) -3%, COc1ccc(CCNc2ncnc3c2nnn3Cc2ccccc2)cc1 -4%, COc1ccc(Cc2nnc(N/N=C/c3ccccc3O)[nH]c2=O)cc1OC -4%, O=C(NNC1=C(C(=O)C(F)(F)F)CCC1)c1ccncc1 -15.9%, Cc1ccnc(N2C(=O)c3ccc([N+](=O)[O-])cc3C2=O)c1 -1.5%, COc1ccc2c(C(=O)c3ccc(C)cc3)n(CCC(N)=O)[n+]([O-])c2c1 -5.8%, CC(C)C(C(=O)NCc1ccco1)N(CC1CCCO1)C(=O)CNS(=O)(=O)c1ccc(F)cc1 (stereo unspecified) -1.5%, Cc1cccc(NC(=O)NC2(C)CCS(=O)(=O)C2)c1 (stereo unspecified) -6.6%, O=C(O)C1CCCN1S(=O)(=O)c1ccc(Br)cc1 (stereo unspecified) -0.2%, Cc1ccc(C)c(N2CCN(S(=O)(=O)c3c(C)[nH]c(C)c3C(=O)N3CCCC3)CC2)c1 3.6%, O=C(NCc1ccncc1)C1CCCN(S(=O)(=O)c2ccc(Br)cc2)C1 (stereo unspecified) -8.8%, COc1ccc(NS(=O)(=O)c2cccc3nsnc23)cc1Cl -11.8%, COc1ccc(C(=O)C2CCCN(C(=O)c3cc4nc(C)cc(C)n4n3)C2)cc1F (stereo unspecified) -9.2%, CCn1c(SCC(=O)NC2CC2)nnc1-c1ccccn1 0.1%, Cc1nc2cc(C(F)(F)F)ccc2n1CCNc1nc(-c2cc(Cl)c(N)c(Cl)c2)cs1 -2.4%, CC(C)NC(=O)N1CCN(c2ccncc2S(=O)(=O)N2CCCCC2)CC1 5.9%, CC1CN(S(=O)(=O)c2cccc(C(F)(F)F)c2)CN1C(=O)N1CCOCC1 (stereo unspecified) -19%, O=C(COc1cccc(Cl)c1)NCc1ccccc1 -3.1%, CCOC(=O)c1c(S(=O)(=O)NCC(=O)Nc2ccc(C)cc2)c(C)n(C)c1C 3.3%, C=CCNC(=O)c1ccc2c3n(nc2c1)-c1ccc(C)cc1CO3 -3.3%, NC(=O)CC(NC(=O)Cc1ccc(Br)cc1)c1ccc(NC2CC3CCC2C3)c([N+](=O)[O-])c1 (stereo unspecified) 3.9%, C/C(=N\NC(=O)c1ccc2ccccc2c1)c1cccnc1 -18.3%, N#Cc1ccc(C2N=C(c3ccccc3)NO2)cc1 (stereo unspecified) -11.6%, O=C(CCCCCn1c(=S)[nH]c2ccsc2c1=O)NC1CCCCC1 1.2%, Cc1cccc(N2Cc3ccccc3C2=NC(=O)c2ccc(Cl)nc2)c1 -1.5%, CS(=O)(=O)N1CCN=C1SCc1ccc(F)cc1 10.9%, O=C(NCCc1ccccc1)c1ccc2c(c1)N(Cc1ccccc1)CCS2 5.5%, O=Cc1c(NCCCN2CCCC2=O)c2ccccc2[nH]c1=O -1.8%, Nc1c(N(CCO)C(=O)C2CCCCC2)c(=O)[nH]c(=O)n1Cc1ccccc1 -13.9%, Cc1nn(C)c(Cl)c1CN1CCC(Oc2ccc(C(=O)N3CCCC3)cc2)CC1 -12%, CC(C(=O)N1CCN(c2ccccc2F)CC1)c1ccc([N+](=O)[O-])cc1 (stereo unspecified) 1.2%, CCOc1ccccc1N1CCN(C(=O)c2ccc3[nH]c(C)c(C)c3c2)CC1 6.3%, Cc1ccc(-c2nc(CSCC(=O)NC3CCN(Cc4ccccc4)CC3)c(C)o2)cc1 -10%, Cc1cc(S(=O)(=O)NC2CCCC2)ccc1-n1cnnn1 -8.5%, CS(=O)(=O)c1ccccc1C(=O)Nc1ccc2sccc2c1 -7.2%, Cc1ccc(CNC(=O)CSc2nnc3c(n2)[nH]c2ccc(F)cc23)cc1 -14.9%, Cc1cc(C)cc(OCC(=O)Nc2cc(NC(=O)COc3cc(C)cc(C)c3)cc(C(=O)O)c2)c1 13.4%, CCOc1ccc2c(c1)c(=O)c(S(=O)(=O)c1ccc(C)cc1)cn2CC -6%, O=[N+]([O-])c1ccc2oc(-c3cccc(O)c3)nc2c1 7.6%, Cc1ccccc1N(C(=O)CNC(=O)c1cccs1)C(C(=O)NC1CCCC1)c1ccncc1 (stereo unspecified) 12.1%, O=C(NCc1cccc(C(F)(F)F)c1)c1cccc(S(=O)(=O)N2CCN(Cc3ccccc3)CC2)c1 -8.5%, COc1ccc(NC2CCCN(C(=O)c3ccncc3)C2)cc1 (stereo unspecified) -13.8%, CN(Cc1ccccc1Cl)C(=O)C1CCC(=O)N(CCc2cccc(F)c2)C1 (stereo unspecified) -8.9%, CNC(=O)c1sc(NCc2ccccc2OC)nc1C -5%, CSCC[C@H](NC(=O)N1CCn2c1nc1ccccc12)C(=O)NCc1ccc2c(c1)OCO2 -3.3%, Cc1cc(C)c2nc(N3CCC(C(=O)NCCN4CCOCC4)CC3)sc2c1 -53.2%, O=C(CCc1nnc(Cc2ccc3c(c2)OCO3)o1)NCCc1ccccc1Cl -7.8%, CNc1[nH]ncc1[N+](=O)[O-] 11.8%, Cc1ccc(C(CNC(=O)Nc2cccc(C)c2)N2CCN(C)CC2)cc1 (stereo unspecified) -22.3%
